Experimental data from PubChem BioAssay AID1159580 (chemical genetic matrix, 2015).
The campaign covered roughly 5,500 compounds. About 2,000 (36%) were called active. Roughly 18% stayed inconclusive and do not appear here. No stated cut-off is given here; in the data, active means normalized growth mostly below about 0.91 (no sharp cut-off); inconclusive means no clear call, values can overlap the other calls; inactive means mostly above about 0.92. The list shows a part of the results.

Assay: chemical genetic growth profiling, strain panel (AID 1159580);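 further: tested at 20 µM; growth read once vehicle control cultures reached saturation at 30 °C; 1 = growth at the plate median or of vehicle wells; lower values mean less growth of the strain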
Settings: S. cerevisiae deletion strains, growth OD

Measured: normalized growth

[N-]=[N+]=CC(=O)OCC(N)C(=O)O (centres undefined)
inactive: locus YAL021C, strain ccr4, hits give low values 0.994 | locus YAL026C, strain drs2, hits give low values 0.988 | locus YAL030W, strain snc1, hits give low values 1.02 | locus YBL061C, strain skt5, hits give low values 1.01 | locus YBR009C, strain hhf1, hits give low values 0.979 | locus YBR023C, strain chs3, hits give low values 0.995 | locus YBR171W, strain sec66, hits give low values 1.02 | locus YBR231C, strain swc5, hits give low values 1.03 | locus YBR279W, strain paf1, hits give low values 0.98 | locus YCL011C, strain gbp2, hits give low values 0.983 | locus YCL016C, strain dcc1, hits give low values 0.958 | locus YCL061C, strain MRC1, hits give low values 1.02 | locus YCL069W, strain vba3, hits give low values 1 | locus YCR088W, strain abp1, hits give low values 1.01 | locus YDL005C, strain med2, hits give low values 0.992 | locus YDL040C, strain nat1, hits give low values 1 | locus YDR001C, strain nth1, hits give low values 0.995 | locus YDR069C, strain doa4, hits give low values 1.03 | locus YDR137W, strain rgp1, hits give low values 0.99 | locus YDR159W, strain sac3, hits give low values 0.978 | locus YDR195W, strain ref2 1.03 | locus YDR297W, strain sur2, hits give low values 1.02 | locus YDR334W, strain swr1, hits give low values 1 | locus YDR335W, strain msn5, hits give low values 1.01 | locus YDR392W, strain spt3, hits give low values 0.931 | locus YEL003W, strain gim4, hits give low values 1.01 | locus YEL037C, strain rad23, hits give low values 1 | locus YEL061C, strain CIN8 (second series), hits give low values 1 | locus YER015W, strain faa2, hits give low values 1.01 | locus YER016W, strain bim1, hits give low values 0.995 | locus YER111C, strain swi4, hits give low values 1 | locus YER155C, strain BEM2 (second series), hits give low values 1.05 | locus YFR010W, strain ubp6, hits give low values 1.01 | locus YGL167C, strain pmr1, hits give low values 1.02 | locus YGL173C, strain kem1, hits give low values 1.02 | locus YGL227W, strain vid30, hits give low values 1.01 | locus YGL240W, strain doc1, hits give low values 1.04 | locus YGL253W, strain hxk2, hits give low values 0.973 | locus YHR013C, strain ard1, hits give low values 1.01 | locus YHR027C, strain rpn1, hits give low values 0.995 | locus YHR030C, strain SLT2, hits give low values 0.967 | locus YHR079C, strain IRE1, hits give low values 0.977 | locus YHR142W, strain chs7, hits give low values 0.976 | locus YJL092W, strain hpr5, hits give low values 1.01 | locus YJL095W, strain BCK1 (second series), hits give low values 1.01 | locus YJL095W, strain BCK1, hits give low values 0.977 | locus YJL115W, strain asf1, hits give low values 1.01 | locus YJL129C, strain trk1, hits give low values 1.01 | locus YJL154C, strain vps35, hits give low values 1 | locus YJL164C, strain tpk1, hits give low values 0.985 | locus YJL166W, strain qcr8, hits give low values 1.05 | locus YJR066W, strain TOR1, hits give low values 0.936 | locus YKL160W, strain elf1, hits give low values 1.02 | locus YKR026C, strain gcn3, hits give low values 1 | locus YKR091W, strain srl3, hits give low values 1.01 | locus YLL001W, strain dnm1, hits give low values 1.04 | locus YLL026W, hits give low values 1.01 | locus YLL041C, strain sdh2, hits give low values 1 | locus YLR027C, strain aat2, hits give low values 1.01 | locus YLR113W, strain HOG1, hits give low values 0.964 | locus YLR221C, strain rsa3, hits give low values 0.976 | locus YLR258W, strain gsy2, hits give low values 0.994 | locus YLR262C, strain YPT6 (second series), hits give low values 1.02 | locus YLR320W, strain mms22, hits give low values 0.991 | locus YLR342W, strain FKS1, hits give low values 1.04 | locus YLR357W, strain rsc2, hits give low values 1 | locus YLR370C, strain arc18, hits give low values 1.01 | locus YLR384C, strain iki3, hits give low values 1 | locus YML120C, strain ndi1, hits give low values 1 | locus YMR058W, strain fet3, hits give low values 1.01 | locus YMR125W, strain sto1, hits give low values 0.984 | locus YMR129W, hits give low values 0.999 | locus YMR205C, strain PFK2, hits give low values 1.03 | locus YMR231W, strain pep5, hits give low values 1 | locus YNL071W, strain lat1, hits give low values 0.992 | locus YNL183C, strain NPR1, hits give low values 0.937 | locus YNL209W, strain ssb2, hits give low values 0.989 | locus YNL248C, strain rpa49, hits give low values 0.976 | locus YNL322C, strain KRE1 (second series), hits give low values 0.999 | locus YNR049C, strain mso1, hits give low values 1 | locus YOR001W, strain rrp6, hits give low values 1.02 | locus YOR070C, strain gyp1, hits give low values 0.995 | locus YOR080W, strain dia2, hits give low values 1.02 | locus YOR083W, strain WHI5, hits give low values 0.992 | locus YOR106W, strain vam3, hits give low values 1.03 | locus YOR231W, strain MKK1, hits give low values 0.976 | locus YOR265W, strain rbl2, hits give low values 0.998 | locus YOR270C, strain vph1, hits give low values 1.03 | locus YOR290C, strain snf2, hits give low values 0.961 | locus YPL051W, strain arl3, hits give low values 1.01 | locus YPL078C, strain atp4, hits give low values 1.03 | locus YPL106C, strain sse1, hits give low values 0.966 | locus YPL240C, strain hsp82, hits give low values 0.99 | locus YPL256C, strain CLN2, hits give low values 1
